Test results reported in the supplement of paper PMC6555819.

How the values were obtained:
Assay in all cases: PBM binding z-score (relative to random genomic background probes); higher = stronger binding; sequences stand for … in GC…GCGATTGACAGCGTAGAATGAAGG
[1] = system: PPARg:RXRa DBDmut IVT, anti-RXR (DBD mutation: RXRa K156A/R161A, NR concentration 270 nM, RXRa partner concentration 90 nM)
In short: (§1)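 Ligand-free nuclear receptor dimers were applied to custom Agilent 4×180K protein-binding microarrays whose double-stranded probes carried direct-repeat seeds, single-nucleotide variants, half-site ablations and random human genomic background sequences in 34-nt variable regions. Incubation lasted 1 h. Binding z-scores were computed against the random background probes from regression-normalized fluorescence.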

[2] = system: PPARg:RXRa IVT, anti-PPARg (NR concentration 270 nM, RXRa partner concentration 90 nM)
In short: as §1

[3] = system: PPARg DBDmut:RXRa IVT, anti-PPARg (DBD mutation: PPARg1 K132A/R137A, NR concentration 270 nM, RXRa partner concentration 90 nM)
In short: as §1

[4] = system: PPARg DBDmut IVT, anti-PPARg (DBD mutation: PPARg1 K132A/R137A, NR concentration 270 nM)
In short: as §1

[5] = system: PPARg homodimer (NR concentration 180 nM)
In short: as §1

[6] = system: PXR:RXRa (NR concentration 270 nM, RXRa partner concentration 90 nM)
In short: as §1

[7] = system: PXR homodimer (NR concentration 270 nM)
In short: as §1

[8] = system: RARa:RXR (NR concentration 270 nM, RXRa partner concentration 90 nM)
In short: as §1

[9] = system: RARa homodimer (NR concentration 270 nM)
In short: as §1

[10] = system: RARb:RXRa (NR concentration 270 nM, RXRa partner concentration 90 nM)
In short: as §1

Sequence | PBM binding z-score [1] | PBM binding z-score [2] | PBM binding z-score [3] | PBM binding z-score [4] | PBM binding z-score [5] | PBM binding z-score [6] | PBM binding z-score [7] | PBM binding z-score [8] | PBM binding z-score [9] | PBM binding z-score [10]
TCTTGTAGATCAGCAGGTTGAGAAAGCTGGCCAA | 1.7 | -0.16 | -1.19 | -1.18 | -0.343 | 0.181 | -0.51 | 0.426 | -0.127 | -0.0315
GCGACTGGGGCAAAGCAGTTTACCATAAGGTTGG | 4.75 | 3.5 | 0.0777 | -0.489 | 0.131 | 0.655 | -0.386 | -0.18 | -0.418 | 0.776
ATCTCTAGGTAAAAGTTCAGTTAATCCCGAGGAT | 1.85 | 3.99 | 1.85 | 1.29 | 2.13 | 2.28 | 2.02 | 1.85 | 1.39 | 2.24
CCTACTGGGCCAAAAAGGTCATTCATGCCGATAA | 3.69 | 3.97 | -0.431 | 0.123 | 4.57 | 5.41 | 4.84 | 5.86 | 2.12 | 4.22
ACAGACAGGTGATGAAGGTAAATCAGGCTATCAT | -0.0404 | 0.544 | 0.329 | 0.144 | 0.185 | -0.214 | -0.0702 | 0.248 | 0.26 | 0.21
CAAGCTAGGTCAAGGTCAAAGTCGGTTTGTGCCA | 4.41 | 5.17 | -0.662 | 0.302 | 3.54 | 5.15 | 1.35 | 5.06 | 1.43 | 5.2
TCATATAGGTAAATGCTAGGTGAAAATCCGATCT | 3.71 | 2.37 | 1.79 | 1.14 | 1.06 | 0.505 | 0.518 | 0.922 | 1.61 | 0.432
CGTCCAGGGTCAGCAGGTCAGTGAAAGCGACGTG | 1.76 | 3.07 | -0.496 | -0.836 | 2.79 | 3.35 | 0.0152 | 4.85 | 0.53 | 4.69
ATCGAAAGGTCGAGGTGAGTAAAGAGAAAGGGAA | 0.198 | 1.99 | 1.11 | 0.693 | 1.75 | 2 | 0.184 | 2.88 | 0.627 | 3.95
AATACAGGGTCATCGAAGGCCAGAGTACGCACAG | 2.6 | 4.19 | 1.28 | 0.988 | 2.16 | 5.22 | 0.967 | 4.45 | 0.641 | 4.32
CCTAGTTGGTCAGGAGGTCACACAGCGGATATGA | 1.92 | 3.62 | 0.997 | 0.401 | 5.93 | 4.51 | 2.55 | 5.39 | 3.77 | 3.81
TCTTGTAGATCAAGAGGAGGTTAAGAAAGATCGA | 1.29 | 0.615 | 0.0065 | 0.335 | 0.153 | 0.769 | -0.0434 | 1.09 | 0.139 | 0.364
CCTTACGGGTCCCGAGGTTATAGCACGACGAGCG | -1.26 | -0.545 | -0.471 | -1.66 | -0.111 | 0.32 | -0.277 | 0.482 | 0.138 | 0.514
CGTGAAAGTTCAACTAAGGTAACGTAAAGCACGC | -0.0451 | 1.86 | 0.513 | 0.603 | 2.63 | 5.31 | 3.52 | 3.81 | 1.22 | 5.19
CGAACTAGGCCAAGGACAGTGAATCTCCGCACGC | 6.24 | 4.83 | 0.31 | -0.452 | -0.431 | -0.557 | -0.632 | -0.45 | -0.416 | 0.81
CCCAGTTGGTCAAGGTCACACACGCTATAGGTAC | 1.74 | 3.31 | 2.05 | 0.443 | 4.04 | 4.46 | 3.52 | 4.63 | 2.32 | 4.24
TCTGGTAGGTCAACGATGGTCAGCTAATCTGCTA | 5.2 | 5.77 | 1.81 | 0.722 | 2.39 | 2.25 | 0.21 | 2.78 | 0.843 | 4.16
ATCGAAAAGTCGTGAGGTGAGTATACAGAAAGGC | -0.639 | 0.331 | 0.929 | 1 | 0.473 | 0.0533 | -0.117 | 0.486 | 0.556 | 0.552
CCTATTAGTTGAACATAAGGGCAACCGAAGCTCG | 0.458 | 0.463 | 0.856 | 0.515 | 1.56 | 0.574 | 0.963 | 0.973 | 1.2 | 1.38
ACAGACAGGTGTTGAAGGTAACTCAGGCTATCAT | -0.116 | -0.388 | -0.275 | 0.107 | -0.0576 | -0.158 | 0.379 | 0.0742 | -0.513 | -0.084
ATCGAAAGCTCGAGGTGAGTATAGAGAAAGGGAA | -0.98 | 0.455 | 0.71 | 0.162 | -1.14 | -0.37 | -0.567 | -0.162 | -0.838 | 0.00915
AGAACGAGGGCACGCTGAGTTGATACCAGAGTAG | 4.16 | 3.75 | 0.259 | -0.00374 | 0.189 | 1.25 | 0.342 | 0.748 | -0.804 | 2.36
GCTATTAGTTGAAAGTGCAACCGAATGATTCTCG | 0.238 | 0.262 | 0.449 | 0.384 | 0.768 | 0.683 | 0.384 | 0.526 | 0.153 | 0.775
ATCGACAGGTCGTGAGGTGAGTATACAGAAAGGC | -0.42 | 0.86 | -0.374 | -0.491 | 0.776 | 0.904 | 0.267 | 1.86 | 0.537 | 1.88
